Bioassay records as filed in PubChem BioAssay.
Most compounds without a hit are left out; they make up all but 6.9% or so of the library.
KB-3-1 tox: qHTS assay for MDR1-selective chemotherapeutics: Primary screen using the parental adenocarcinoma cell KB-3-1; Potency, µM (doses to about 46.1 µM), most hits filed as cytotoxic; KB-3-1 viability, CellTiter-Glo ATP luminescence, 72 h; hit rate 1.4% among 400,000; also: nearly all actives have a fitted effect of over 60% in size
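72 h, 37 °C compound treatment of KB-3-1 parental cells; CellTiter-Glo added, 10 min, luminescence read. Data corrected against DMSO-only plates and normalized before curve fitting.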
SW480 rerep: A quantitative high throughput screen for small molecules that induce DNA re-replication in SW480 colon adenocarcinoma cells; hit rate 1.8% among 340,000; Potency, µM (highest dose often 46.1 µM), usual class: activators; SW480 DNA re-replication, Hoechst DNA content imaging, 48 h; also: nearly all actives have a fitted effect of over 55% in size
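250 cells/well; 23 nL cpd via pin tool; 48 hr, 37 C, 5% CO2; Hoechst 40 min; imager read of total nuclear intensity, ex 405/em 500-530 nm.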
Giardia kill: Small Molecules that selectively kill Giardia lamblia: qHTS | activity change, % at 7.66 µM, hits read low | Giardia lamblia trophozoite viability | hit rate 0.15% among 340,000; in the data active = activity change below about -80%; inconclusive = between about -30% and that limit;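 also: parasites exposed to compound for two days anaerobically before the ATP read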
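Luminescent ATP signal served as the viability read-out, measured 15-30 min after adding ATP detection reagent to trophozoites that had been incubated with compounds for 48 hrs at 37 deg C anaerobically at 100 cells/well.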
ASM inhibitor: Inhibitors of Secretory Acid Sphingomyelinase (S-ASM): qHTS; Sphingomyelin phosphodiesterase (Homo sapiens), P17405; AID 504937, 2011; hit rate 0.006% among 340,000; Potency, µM (doses to about 57.5 µM), most hits filed as inhibitors; placental ASM, HMU-PC fluorogenic substrate, 60 min
Target sequence (P17405 47-631 limits assumed): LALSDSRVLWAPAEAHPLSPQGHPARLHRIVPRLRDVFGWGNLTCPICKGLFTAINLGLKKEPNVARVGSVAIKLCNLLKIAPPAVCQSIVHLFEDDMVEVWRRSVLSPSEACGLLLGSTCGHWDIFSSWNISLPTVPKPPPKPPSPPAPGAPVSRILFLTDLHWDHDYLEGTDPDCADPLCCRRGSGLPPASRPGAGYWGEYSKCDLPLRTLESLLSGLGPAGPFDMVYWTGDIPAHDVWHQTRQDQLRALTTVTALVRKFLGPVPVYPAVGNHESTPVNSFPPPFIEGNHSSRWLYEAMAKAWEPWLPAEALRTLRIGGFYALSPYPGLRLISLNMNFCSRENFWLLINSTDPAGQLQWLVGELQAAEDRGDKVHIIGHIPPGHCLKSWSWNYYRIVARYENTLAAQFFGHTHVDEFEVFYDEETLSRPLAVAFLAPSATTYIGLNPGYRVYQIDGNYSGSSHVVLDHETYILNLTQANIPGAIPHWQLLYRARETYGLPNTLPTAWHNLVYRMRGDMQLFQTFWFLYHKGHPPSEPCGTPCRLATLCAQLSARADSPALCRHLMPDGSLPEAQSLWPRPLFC
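Human placenta-derived ASM enzyme was preincubated with compound for 10 minutes at room temperature, then given fluorogenic substrate HMU-PC0 (9 uM final) for 60 minutes at 37 °C; a pH 10 stop preceded fluorescence reading at Ex 386/Em 447 nm.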
KB-V1 cytotox: qHTS assay for MDR1-selective chemotherapeutics: Primary screen using the drug-selected MDR subline cells KB-V1 | KB-V1 MDR cells viability, CellTiter-Glo, 72 h | Potency, µM (top dose mostly 46.1 µM), most hits filed as cytotoxic | hit rate 3.4% among 400,000; also: nearly all actives have a fitted effect of over 60% in size
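KB-V1 MDR subline cells in DMEM (phenol-red free, 10% FBS) exposed to compounds in qHTS concentration series for 72 h at 37 degrees C. Viability read by CellTiter-Glo luminescence; concentration-effect curves fitted after normalization and correction.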
MCF10A rereplic: A quantitative high throughput screen for small molecules that induce DNA re-replication in MCF 10a normal breast cells. MCF 10A DNA re-replication, Hoechst nuclear intensity, 48 h. Potency, µM (titrated, usually from 46.1 µM), hits mostly activators. hit rate 2.9% among 350,000; also: nearly all actives have a fitted effect of over 50% in size
Of the large screens only hits and unclear results are named; the others gave an inactive call. Unless noted, calls follow the shape of the dose curve; as a rule, active = well fitted curve in the direction sought with a large enough effect; inconclusive = small, poorly fitted or top-dose-only effect, or another doubt; inactive = no such curve, though single readings can be large; an effect the other way counts as inactive or inconclusive.

CCOc1ccc(CCNC(=O)c2ccc(-c3nc(CSc4ccccc4)c(C)o3)cc2)cc1	none (no result: SW480 rerep, Giardia kill, ASM inhibitor, MCF10A rereplic)
Cc1ccc(Cn2c(=O)c3ccccc3n3c(-c4cccc(O)c4)nnc23)cc1	none (no result: SW480 rerep, Giardia kill, ASM inhibitor, MCF10A rereplic)
Cc1ccc(OCC(=O)Nc2ccccc2Sc2ccccc2)c([N+](=O)[O-])n1	KB-V1 cytotox 18µM
CCc1ccc(NC(=O)N(CCN2CCOCC2)Cc2ccc3c(c2)CCCN3CC)cc1	KB-V1 cytotox 21µM
Cc1csc2c1c(=O)n(O)c(=O)n2Cc1ccccc1	none (no result: SW480 rerep, Giardia kill, ASM inhibitor, MCF10A rereplic)
CCN(CC)CCn1c(=N)n(CCOc2ccccc2)c2ccccc21	KB-3-1 tox inconclusive, SW480 rerep 11.2µM
COCCN(C(=O)C1CCN(C(=O)c2ccccc2C)CC1)c1c(N)n(CC(C)C)c(=O)[nH]c1=O	none
O=C1CCCc2cc(S(=O)(=O)N3CCCC(C(=O)NCc4ccccc4Cl)C3)ccc2N1 (configuration not stated)	KB-3-1 tox inconclusive (no result: SW480 rerep, Giardia kill, ASM inhibitor, MCF10A rereplic)
CCOC(=O)c1cc(C#N)c(Oc2cccc(C(F)(F)F)c2)nc1-c1ccccc1	MCF10A rereplic inconclusive
CC(C)(C)c1ccc(C(=O)Nc2ccc(-c3nc4cc(Cl)ccc4o3)cc2)cc1	none (no result: SW480 rerep, Giardia kill, ASM inhibitor, MCF10A rereplic)
CCOc1cccc(CN2CCC(n3nccc3NC(=O)C3CCCC3)CC2)c1	KB-V1 cytotox 16µM (no result: ASM inhibitor)
COc1cc2c(cc1OC)C(c1ccc(F)cc1)N(c1cccc(C#N)c1)C(=O)C2 (configuration not stated)	KB-3-1 tox inconclusive (no result: SW480 rerep, Giardia kill, ASM inhibitor, MCF10A rereplic)
Cc1cc2cc(C(c3nnnn3CC3CCCO3)N3CCCc4ccccc43)c(=O)[nH]c2cc1C (configuration not stated)	KB-3-1 tox inconclusive, SW480 rerep inconclusive, KB-V1 cytotox 21µM, MCF10A rereplic inconclusive
CCc1ccc2oc(-c3ccc(OC)cc3)cc(=Nc3cccc(C(=O)O)c3)c2c1	MCF10A rereplic 23µM
CCOC(=O)C1C(=O)CC(C)(O)C(C(=O)OCC)C1c1ccc(N(CC)CC)cc1 (configuration not stated)	none
CCOc1c(Cl)cc(CNC(C)(C)CC(C)(C)C)cc1OC	KB-3-1 tox inconclusive, KB-V1 cytotox inconclusive, MCF10A rereplic 8.2µM
CC1CCCCN1C(=O)c1ccc(COc2ccc([N+](=O)[O-])cc2)o1 (configuration not stated)	KB-V1 cytotox 18µM, MCF10A rereplic inconclusive
CCOc1ccccc1NC(=O)Nc1ccc(Cl)cc1	KB-3-1 tox 23µM, SW480 rerep inconclusive, KB-V1 cytotox 23µM
O=C(CCCCCn1c(=S)[nH]c2ccc(N3CCOCC3)cc2c1=O)NCc1ccccc1	none
COc1cccc(C2=NOC(C(=O)NCc3ccccc3)C2)c1 (configuration not stated)	KB-3-1 tox 12µM, SW480 rerep inconclusive, KB-V1 cytotox inconclusive, MCF10A rereplic 1.6µM
CCCn1c(C2CCCN2c2nc(-c3ccc(C)cc3)cs2)nc2ccccc21 (configuration not stated)	KB-3-1 tox 18.4µM, SW480 rerep inconclusive, KB-V1 cytotox inconclusive, MCF10A rereplic inconclusive
O=C(NCCOc1ccccc1F)c1cccc(S(=O)(=O)N2CCN(c3ccccc3)CC2)c1	SW480 rerep inconclusive, KB-V1 cytotox 13µM
CCOC(=O)c1ccccc1NC(=O)CSc1nc2ccccc2c(=O)n1CCCN1CCOCC1	SW480 rerep inconclusive, MCF10A rereplic 13µM
CC(=O)c1cccc(S(=O)(=O)Nc2ccccc2N2CCOCC2)c1	none
FC(F)(F)c1ccc2c(c1)N1CCCC1CN2 (configuration not stated)	Giardia kill -87
CC(=O)Nc1nonc1-c1nnc(SCc2ccccc2F)n1C	none (no result: SW480 rerep, Giardia kill, ASM inhibitor, MCF10A rereplic)
O=C(C[N+]1(CCO)CCOCC1)c1ccc2ccccc2c1	none (no result: SW480 rerep, Giardia kill, ASM inhibitor, MCF10A rereplic)
CN1CCN(c2nc(-c3cccc([N+](=O)[O-])c3)nc3ccccc23)CC1	SW480 rerep 23µM, MCF10A rereplic 23µM
CC1=Nc2cc(C(=O)NCc3ccccc3Cl)ccc2Sc2c(C)ccc(C)c21	KB-3-1 tox 1µM, KB-V1 cytotox 1.5µM (no result: SW480 rerep, Giardia kill, ASM inhibitor, MCF10A rereplic)
COc1ccc(Cn2c(=O)oc3ccccc32)cc1OC	KB-3-1 tox inconclusive, KB-V1 cytotox 21µM (no result: SW480 rerep, Giardia kill, ASM inhibitor, MCF10A rereplic)
N#Cc1cc(Oc2cccc3cccnc23)c(-n2nnc3ccccc32)cc1C#N	KB-3-1 tox inconclusive, SW480 rerep inconclusive, KB-V1 cytotox inconclusive, MCF10A rereplic 14µM
CCOc1cc(C2C3=C(CCCC3=O)Nc3ccc4ncccc4c32)ccc1O (configuration not stated)	KB-3-1 tox 13µM, SW480 rerep 18µM, MCF10A rereplic inconclusive
COc1ccc(-c2c3c(nc4sc(C(=O)Nc5cc(C)on5)c(N)c24)CCC3)cc1	SW480 rerep 18µM, MCF10A rereplic 1.5µM
CCN(CC)CCNC(=O)Cn1nc(C)c2c(C)n(-c3ccccc3)nc2c1=O	none (no result: SW480 rerep, Giardia kill, ASM inhibitor, MCF10A rereplic)
CS(=O)(=O)N(CC(=O)NCCc1ccccc1)c1cccc([N+](=O)[O-])c1	MCF10A rereplic 0.651µM
CCCSc1nnc2n(-c3ccc(OC)cc3)c(=O)c3c4c(sc3n12)COC(C(C)C)C4 (configuration not stated)	KB-3-1 tox inconclusive (no result: SW480 rerep, Giardia kill, ASM inhibitor, MCF10A rereplic)
NC(=O)OC[C@H](O)COc1ccc(Cl)cc1	none (no result: KB-3-1 tox, Giardia kill, ASM inhibitor, KB-V1 cytotox)
CC(C)(C)/C(O)=C(/C#N)c1nc2ccccc2[nH]1	KB-V1 cytotox inconclusive, MCF10A rereplic inconclusive
O=[N+]([O-])c1ccc(/C=N/N2CCCCC2)cc1	none
COc1cccc(C2=NOC(C(=O)NCc3ccco3)C2)c1 (configuration not stated)	KB-3-1 tox 23µM, SW480 rerep inconclusive, KB-V1 cytotox 21µM, MCF10A rereplic 4.1µM
CCOC(=O)c1ccccc1NC(=O)Cn1ncc2c1-c1ccccc1OC2	KB-3-1 tox inconclusive (no result: SW480 rerep, Giardia kill, ASM inhibitor, MCF10A rereplic)
COc1cccc(-c2c(-c3cc(OC)cc(OC)c3)n(C)c3ccc(-c4cnc(N5CCOCC5)nc4)cc23)c1	none
Cc1ccc(Nc2c(-c3cc(Br)ccc3F)nc3cc(C)ccn23)cc1	none (no result: SW480 rerep, Giardia kill, ASM inhibitor, MCF10A rereplic)
O=C(Nc1ccc(CN2CCOCC2)cc1)c1ccc(Cl)cc1	KB-3-1 tox inconclusive, KB-V1 cytotox 9.2µM
Cc1ccccc1CN1C(=O)c2ccccc2S(=O)c2ccc(C(=O)N3CCOCC3)cc21 (configuration not stated)	none (no result: SW480 rerep, Giardia kill, ASM inhibitor, MCF10A rereplic)
CCOc1ccccc1NC(=O)c1sc2nc(-c3ccc(OC)cc3)ccc2c1N	KB-V1 cytotox inconclusive (no result: SW480 rerep, Giardia kill, ASM inhibitor, MCF10A rereplic)
Cc1cc(C)c(C)c(S(=O)(=O)N2CCC(C(=O)NCCCN3CCOCC3)CC2)c1C	none
O=C(NCc1ccccc1)c1ccc2c(=O)[nH]c3c(C(=O)NCC4CCCO4)sc(=S)n3c2c1 (configuration not stated)	KB-3-1 tox inconclusive
